Pf Dd2 growth = qHTS Primary assay for Inhibitors of Plasmodium falciparum Dd2 growth in vitro; P. falciparum Dd2 growth, SYBR Green, 72 h; Potency, µM (doses to about 28.9 µM), for the others: top-dose activity, negative = inhibition, actives largely listed as inhibitors; actives 4.3% (n = 120,000); AID 1347417, 2020; active = well fitted inhibition curve with a large enough effect;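 also: plate controls were DMSO vehicle for no effect and reference drug for full effect; nearly all actives have a fitted effect of over 65% in size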
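Infected erythrocytes (Dd2, 0.3% parasitemia, 2.5% hematocrit final) are added to compound in RPMI-1640/Albumax II medium, grown 72 h at 37C in low oxygen, then lysed with saponin/Triton-X containing SYBR Green and read by fluorescence.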
The depositor's hits bear a star; i = inactive; [ ] = remark or other dose. This is one part of a sample in which hits are shown more often than they occur. Potency is read from the fitted curve at half-maximal effect.

SMILES	Pf Dd2 growth
CCOC(=O)c1[nH]c(C)c(CCC(=O)Nc2cc(C)ccc2OC)c1C	-22%
Cc1ccc(N(Cc2cccs2)C(=O)c2ccccc2[N+](=O)[O-])cc1	-2%
Cc1ccc(C)c(N2CCN(S(=O)(=O)c3ccc4c(c3)n(C)c(=O)c(=O)n4C)CC2)c1	0%
COCCNC(=O)C[C@@H]1C[C@@H](C(C)C)[C@H](CNC(=O)C2CC2)C=C1C	8.9µM*
COc1ccc(NC(=O)Cn2cnc3sc(C)c(S(=O)(=O)N4CCN(C)CC4)c3c2=O)cc1Cl	10%
COc1ccc(OC)c(NC(=O)CN2C(=O)c3ccccc3Sc3ccc(C(=O)N4CCCC4)cc32)c1	10µM*
CCOc1ccc(CNC(=O)c2c(C)nn(-c3ccc(F)cc3)c2-n2cccc2)cc1	43%
CCc1ccccc1NS(=O)(=O)c1ccc2[nH]cc(C(=O)N(CC)Cc3ccccc3)c(=O)c2c1	14%
CCN1c2cc(C(=O)Nc3ccc(OC)c(OC)c3)ccc2C(=O)N2CCCCCC21 (stereo not given)	i
CCN1CCC(N2CCCC(N3CCN(c4ccccc4OC)CC3)C2)CC1 (stereo not given)	i
CCOC(=O)C1=C(C)N=C2SC=C(CC(=O)N3CCCC3)N2C1c1ccc(Cl)cc1 (stereo not given)	-1%
O=C(c1ccccc1)N1CCCCC12Cc1ccccc1NC2=O (stereo not given)	i
CC#CCn1cc2c3c(cccc31)[C@H](CC(C)C)N[C@H](C(=O)N1CCN(CCO)CC1)C2	10µM*
CN1C(=O)c2cccn2CC1CNC(=O)c1n[nH]c(=O)c2ccccc12 (stereo not given)	16%
Cc1ccc(Cl)cc1N1CCN(C(=O)c2ccc(CS(=O)(=O)c3ccccc3C)o2)CC1	-21%
O=C(Cn1cc(S(=O)(=O)Cc2ccccc2Cl)c2ccccc21)NCc1ccccc1Cl	i
CC(C)Oc1ccc2c(NC(=O)C3CCOC3)nn(CC(F)(F)F)c2c1 (stereo not given)	2%
O=C(Nc1ccc(Cl)cc1F)c1cc(S(=O)(=O)NC2CCCCCC2)ccc1F	i
Cc1cc2cc(-c3c(C)noc3C)nc(NC3CC3)c2o1	-9%[44.1 µM]
Cc1cnc(CCNC(=O)NC(C)(C)C)n1CC1CC1	i
CC(=O)N1CCCC2(C1)CN(C)c1ccc(C(=O)NCCc3ccccc3)cc12 (stereo not given)	13%[44.1 µM]
COCc1nc(C2CCN(C(=O)c3ccncc3)C2)no1 (stereo not given)	-9%
O=C1CSC2(C(=O)N(Cc3ccccc3F)c3ccccc32)N1c1cccc(C(F)(F)F)c1 (stereo not given)	7.1µM*
O=S1(=O)N(Cc2ccccc2)CCCN1Cc1cccc(Cl)c1	9%
O=C(CCCN1C(=O)C(c2ccccc2)Oc2cccnc21)Nc1ccc(Br)cc1F (stereo not given)	-3%
SMILES	Pf Dd2 growth
CN1CCN(C(=O)C2(N(C)CCc3ccccc3)Cc3ccccc3C2)CC1	1µM*
O=C(COc1ccc(F)cc1)Nc1cccc(-c2nnc3n2CCCC3)c1	8.9µM*
Cc1nc(N2CCC(NC(=O)Cc3ccsc3)CC2)cc(C(F)(F)F)n1	-3%
Cc1cc(C(=O)Nc2cccc(F)c2)c2c(C)nn(-c3cccc(Cl)c3C)c2n1	-22%
CCOc1ccccc1NC(=O)Cn1c(=O)ccc2cc(S(=O)(=O)N3CCC(C)CC3)ccc21	13µM*
O=C(Cc1ccc(F)cc1)Nc1cccc(-c2nnc3n2CCCC3)c1	7.1µM*
Cc1ccc(NC(=O)c2cnc(SCC(=O)N3CCCc4ccccc43)n(C)c2=O)cc1	1%
CC(=O)NC[C@@H]1C=C(C)[C@H](CC(=O)NCc2cccnc2)C[C@H]1C(C)C	40%[44.1 µM]
Cc1c(C)n(C)c2ccc(C(=O)NCCCN3CCCCC3)cc12	i
COc1ccc(-n2ncc(C(=O)N3CCN(C(=O)c4ccco4)CC3)c2C2CCN(C(=O)OC(C)(C)C)CC2)cc1	38%
CC(C)N1CC2CCC(C1)N2Cc1ccc(Cl)cc1	-28%[44.1 µM]
O=C(c1ccncn1)N1C[C@@H](COCC2CC2)[C@H](c2ccccn2)C1	i
Cc1ccc(NC(=O)CCCn2nc(C)c3c(C)n(-c4ccccc4)nc3c2=O)cc1Cl	14%
Cc1cc(F)ccc1OC1CN(CC2CCCCC2)C1	8.9µM*
O=C1CN(CC2CCCC2)CCN1c1ccc(Cl)nn1	-20%[44.1 µM]
COc1ccc(C(C)=O)cc1CSc1nc(NCc2ccc(Cl)cc2)c2ccccc2n1	i
O=C(c1ccc(F)c(Cl)c1)N1CCCC2(C1)NC(=O)N(Cc1ccccc1)C2=O (stereo not given)	-24%

Compound activity (PubChem BioAssay)
